Experimental data reported in PubChem BioAssay AID588398 (Broad Institute, 2011).
Among all 1,200 compounds or so, about 110 (9.2%) were called active. Not shown: some 8% with an inconclusive outcome. A selection follows. Entries with a potency or affinity are not part of this list. Unmarked numbers belong to inactive results.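 Rule for the calls: active = pathway reporter half-maximal dose under half the control reporter's, or control reporter unaffected while pathway reporter is inhibited; inconclusive = either signal flat at 30 to 70% inhibition or poorly fitted; inactive = the rest.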

Assay: TES1-eGFP NF-kB reporter inhibition versus Tet-On dsRED, dose response, selectivity assay for LMP1 NF-kB inhibitor project, imaging, HEK293T, dual-color eGFP/dsRED, cherry-picks (AID 588398);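 note: 0% = median of neutral control wells and -100% = median of MG132 positive control wells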
Conditions: 48 h; HEK293T Tet-On dsRED counter-screen channel, at 19.5 µM (top of the series); activity change, negative = inhibition: at the top concentration

| SMILES | activity change, negative = inhibition [%] |
| --- | --- |
| CC1(C)CC(=O)C(CC2=C(O)CC(C)(C)CC2=O)=C(O)C1 | 7.08 |
| CC(C)CC1C(=O)N(Cc2cn(CC3CCCCC3)nn2)CCS(=O)(=O)N1Cc1ccc(-c2ccc(F)nc2)cc1 (centres undefined) | -20.1 |
| Cc1cc(=O)[nH]c(N=N/C(=N/Nc2ccccc2C)c2ccccc2)n1 | 9.37 |
| COC(=O)c1ccccc1NC(=O)CSc1nnnn1C | 9.51 |
| COc1ccc(S(=O)(=O)NCC(c2cccnc2)N2CCN(c3ccc(F)cc3)CC2)cc1C (centres undefined) | -17.3 |
| O=C(CCNc1cccc(F)c1)c1cc2ccccc2o1 | -15.3 |
| NC(=O)c1sc2nccc(Nc3ccccc3)c2c1N | -95.8 |
| Cc1nn(-c2ccccc2)c(Cl)c1C1C(C#N)=C(N)Oc2n[nH]c(C)c21 (centres undefined) | -74.2 |
| O=S(=O)(c1ccc2c(c1)C(=NO)c1cc(S(=O)(=O)N3CCCCC3)ccc1-2)N1CCCCC1 | -16.7 |
| COc1ccc(S(=O)(=O)N2CCOCC2)cc1NC(=O)COC(=O)CCS(=O)(=O)c1ccc(C)cc1 | -0.234 |
| Oc1ccc2ccccc2c1N=Nc1ccccn1 | -97.9 |
| c1ccc(C(=NNc2nc3ccccc3s2)c2ccccn2)cc1 | -98.4 |
| CCOC(=O)c1sc(NC(=O)CNCc2ccccn2)c(C(=O)OCC)c1C | 15.4 |
| Oc1c(N=NC(=S)Nc2ccccc2F)c2ccccc2n1Cc1ccccc1 | 13.8 |
| COc1ccc(OCc2cccc(C(=O)NN)c2)cc1 | 22 |
| COc1ccc(C=C2OC(=O)C(C(C)=O)=C2O)cc1 | 8.52 |
| COc1ccc(-c2[nH]ncc2/C=N\NS(=O)(=O)c2ccc(Cl)cc2)cc1 | 3.98 |
| Cc1ccc(CCNC(=O)Cc2ccc(NC3=NC4CS(=O)(=O)CC4S3)cc2)cc1 (centres undefined) | -0.295 |
| O=C(NN1C(=O)C2C3C=CC(C4CC34)C2C1=O)c1cccc(Cl)c1 (centres undefined) | -7.95 |
| CCc1ccccc1NC(=O)COC(=O)c1c(C)nsc1NC | -8.52 |
| Oc1c(N=NC(=S)Nc2ccccc2F)c2ccccc2n1Cc1ccccc1Cl | 13.7 |
| O=c1cc(Cl)nc2ccccn12 | -0.736 |
| COc1ccc(-c2cc(C(=O)N3CCCC3)no2)cc1 | -22.8 |
| COc1ccc(CNC(=O)N2[C@H]3CC[C@@H]2C=C(c2ccc(F)cc2OCc2ccccc2)C3)cc1OC | -6.06 |
| COc1cc(C(=O)Oc2ccccc2/C=N/NC(=O)c2ccc(C)c(Cl)c2)cc(OC)c1OC | 17.4 |
| CCCC(=O)NCCCc1nc2ccccc2[nH]1 | -6.63 |
| O=C(Nc1nc(-c2ccccn2)cs1)c1ccc(Cl)s1 | 12.3 |

| SMILES | activity change, negative = inhibition [%] |
| --- | --- |
| COc1ccc(C(=O)NCCN2CCOCC2)cc1[N+](=O)[O-] | 2.04 |
| O=C(c1ccccc1)C(CCC(CN1CCOCC1)C(=O)c1ccccc1)CN1CCOCC1 (centres undefined) | -99.1 |
| CCON1C(=O)C2(CCCCC2)C(=O)C12C=CCCC2 (centres undefined) | 4.85 |
| COc1cc(N(C)C)c([N+](=O)[O-])cc1C(=O)N1CCN(Cc2ccccc2)CC1 | -24.6 |
| CC1CCN(C(=O)/C(=C\c2cccs2)NC(=O)c2ccccc2)CC1 | -15.3 |
| CCn1c(NC(=O)c2ccc(C)cc2)c2ccccc2nc1=O | -28.1 |
| COc1ccc2cc(-c3cc(C(=O)OCC(=O)Nc4c(C)n(C)n(-c5ccccc5)c4=O)c4ccccc4n3)ccc2c1 | 11.5 |
| COc1ccc(N2Cc3ccccc3C2=O)cc1 | -7.95 |
| O=C(NCc1ccccc1Cl)C1CCCN1S(=O)(=O)c1ccc(F)cc1 (centres undefined) | 0.031 |
| O=C(Nc1ncccc1O)c1ccc(S(=O)(=O)NCc2ccco2)cc1 | 78 |
| CCc1cc(C(=O)Nc2ncccc2O)sc1C | 61.7 |
| COCCn1c(SCC(=O)N2CCc3ccccc32)nc2c(c1=O)SC(C)C2 (centres undefined) | 16 |
| COc1ccc(-c2oc3ncnc(NCCN4CCOCC4)c3c2-c2ccc(OC)cc2)cc1 | -6.05 |
| COc1ccc(-c2csc3ncnc(NCCCO)c23)cc1 | -88 |
| COc1ccc(-c2cc(C(F)(F)F)n3nc(C(=O)N4CCOCC4)nc3n2)cc1 | -5.43 |
| Cc1ccccc1C(=O)N1CCN(c2ccc(NC(=O)CSc3ccc(Cl)cc3)cc2)CC1 | -33.2 |
| CN(Cc1ccccc1)c1nc(N)c([N+](=O)[O-])c(NCc2ccccc2)n1 | 13.6 |
| CCC(C)Nc1nc(-c2ccccn2)nc2ccccc12 (centres undefined) | -89.1 |
| Cc1ccc(C)c(S(=O)(=O)N2CCN(CC(=O)N3CCc4ccccc4C3)CC2)c1 | 4.86 |
| CCOc1ccc(OCC(=O)Nc2nccs2)cc1 | 3.42 |
| O=C(c1ccc(COc2ccccc2Cl)o1)N1CCCC1 | 26.2 |
| Cc1cc(C)n2nc(CC(=O)NC3CCCCCC3)nc2n1 | -3.96 |
| CCOC(=O)c1cn2nc(N3CCCCC3)ccc2n1 | -16.5 |
| COc1ccc(CCC(=O)Nc2ccc(C)c([N+](=O)[O-])c2)cc1 | -3.49 |
| O=C(C=C1SCCS1)/C=C/c1ccco1 | -8.35 |
| Cc1ccccc1Cn1c(O)c(N=NC(=S)Nc2ccccc2F)c2ccccc21 | 11.9 |
| CCc1ccc(C(=O)COC(=O)c2cccc(N3C(=O)c4c(C)nc5ccccc5c4C3=O)c2)cc1 | 239 |
